Source: PubChem (National Center for Advancing Translational Sciences (NCATS))
Only some compounds are listed: those with a hit (about 16% of all), similar ones and a draw of the others.
TDP1 cell noCPT = qHTS for Inhibitors of human tyrosyl-DNA phosphodiesterase 1 (TDP1): qHTS in cells in absence of CPT; Potency, µM (series often up to 46.2 µM), for inactives: at the top dose activity change, negative = growth inhibition, usual class: inhibitors; DT40 Tdp1-/- hTDP1 cells, no CPT, ATP luminescence, 48 h; 420,000 tested, 15% active; further: potency means the concentration at half of the fitted maximal effect; on the % scale 0 is the no-effect control and ±100 the full control effect; nearly all actives have a fitted effect of over 55% in size
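Readout: luminescence from CellTiter-Glo after 30 min in the dark at RT. Cells: DT40 Tdp1-/- with stable hTDP1, 400/well. Exposure: compounds alone, ≥48 hr, 37 °C.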
TDP1 block = qHTS Assay for Inhibitors of Tyrosyl-DNA Phosphodiesterase (TDP1). 350,000 tested, 0.28% active. recombinant TDP1, AlphaScreen DNA substrate cleavage. Potency, µM (doses to about 130 µM), for the others: top-dose activity change, negative = inhibition, actives largely listed as inhibitors. Tyrosyl-DNA phosphodiesterase 1 (Homo sapiens), Q9NUW8; further: potency means the concentration at half of the fitted maximal effect; on the % scale 0 is the no-effect control and ±100 the full control effect; nearly all actives have a fitted effect of over 40% in size
Target sequence (Q9NUW8 whole entry, looked up): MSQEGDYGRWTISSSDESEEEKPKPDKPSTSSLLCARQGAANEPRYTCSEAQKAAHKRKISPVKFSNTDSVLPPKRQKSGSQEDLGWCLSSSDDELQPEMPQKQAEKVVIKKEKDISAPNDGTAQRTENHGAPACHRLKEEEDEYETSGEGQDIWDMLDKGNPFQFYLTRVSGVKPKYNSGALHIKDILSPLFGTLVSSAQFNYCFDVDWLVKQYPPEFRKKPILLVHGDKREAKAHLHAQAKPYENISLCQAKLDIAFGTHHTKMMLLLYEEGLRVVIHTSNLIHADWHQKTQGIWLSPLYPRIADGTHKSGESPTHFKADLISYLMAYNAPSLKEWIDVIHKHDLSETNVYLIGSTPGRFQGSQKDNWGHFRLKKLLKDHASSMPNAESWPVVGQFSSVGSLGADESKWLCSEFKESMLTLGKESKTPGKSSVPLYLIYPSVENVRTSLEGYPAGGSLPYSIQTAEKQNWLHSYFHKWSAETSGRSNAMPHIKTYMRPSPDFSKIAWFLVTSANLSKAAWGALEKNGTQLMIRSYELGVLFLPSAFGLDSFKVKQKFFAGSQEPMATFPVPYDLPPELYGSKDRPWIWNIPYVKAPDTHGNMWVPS
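Compounds were preincubated with Tdp1 (1 nM final) for 15 min at room temperature before substrate (15 nM final) started a 5 min reaction; beads (10 ug/ml final) were then added for 10 min before AlphaScreen detection.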
TDP1 cell CPT = qHTS for Inhibitors of human tyrosyl-DNA phosphodiesterase 1 (TDP1): qHTS in cells in presence of CPT. chicken DT40 Tdp1-/-;hTDP1 cells + 20 nM CPT, ATP luminescence, 48 h. Potency, µM (doses to about 46.2 µM), without a hit: at the top dose activity change, negative = growth inhibition, hits mostly inhibitors. 420,000 tested, 12% active. AID 686979, 2013; further: potency means the concentration at half of the fitted maximal effect; on the % scale 0 is the no-effect control and ±100 the full control effect; nearly all actives have a fitted effect of over 55% in size
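Chicken DT40 Tdp1-/- cells stably complemented with human TDP1 were seeded at 400 cells/well in medium containing 20 nM camptothecin, exposed to pin-transferred compounds, and grown at 37 °C for at least 48 hr. Viability was read as ATP luminescence.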
miR-21 act = qHTS Assay for Modulators of miRNAs and/orActivators of miR-21; HeLa miR-21 FLuc reporter, luciferase, 48 h; Potency, µM (top dose mostly 38.3 µM), inactives show at the highest dose activity change, positive = activation, hits mostly activators; 340,000 tested, under 10 active;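 further: % of control where 0% means no effect; miR-21 action dims this reporter so a rising signal means less miR-21 action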
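Luminescence from a firefly luciferase reporter carrying a miR-21 binding site downstream, stably expressed under a CMV promoter in HeLa cells that make miR-21 endogenously, reports miRNA modulation after 48 h compound exposure up to approximately 40uM final.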
uPA generation = qHTS for Inhibitors of Cell Surface uPA Generation. cell surface uPA generation assay, qHTS. 330,000 tested, 0.31% active. Potency, µM (top dose mostly 38.3 µM), without a hit: at the top dose activity change, negative = inhibition, usual class: inhibitors; active means well fitted inhibition curve with a large enough effect; inconclusive means small, poorly fitted or top-dose-only effect; inactive means no such curve, though single readings can be large or run the other way; tested in mouse RAW 264.7 cells; further: potency means the concentration at half of the fitted maximal effect; on the % scale 0 is the no-effect control and ±100 the full control effect; nearly all actives have a fitted effect of over 55% in size
* marks the source's active call; other numbers are inactive results; ? = inconclusive; . = no result given; [ ] = another dose, or the depositor's remark. Unless noted, the call rests on the fitted dose curve; in most records, active means well fitted curve in the direction sought with a large enough effect; inconclusive means small, poorly fitted or top-dose-only effect, or another doubt; inactive means no such curve, though single readings can be large; an effect the other way counts as inactive or inconclusive.

SMILES | TDP1 cell noCPT | TDP1 block | TDP1 cell CPT | miR-21 act | uPA generation
COc1ccc(CCC(=O)Nc2cccc(S(=O)(=O)N3CCCCCC3)c2)cc1OC | 15µM* | 3%[56.1 µM] | ? | . | -11%
CC(C)c1cc(CN2C(C)COCC2C)cc(C(C)C)c1O (stereo unspecified) | ? | . | 21µM* | . | -4%
Cc1ccc(Cc2c(-c3ccc(Cl)cc3)nc3c(Cl)cc(C(F)(F)F)cn23)cc1 | 18µM* | . | ? | . | .
CN(C)S(=O)(=O)c1ccc(Cl)c(C(=O)NC2CCN(Cc3ccccc3)C2)c1 (stereo unspecified) | ? | 0% | -9% | -1% | 1%
Cc1csc(N=Cc2ccc([N+](=O)[O-])o2)n1 | 10µM* | . | 15µM* | . | .
O=S(=O)(c1ccccc1)[C@@]1(c2ccc(Br)cc2)C[C@@H]2ON=C(c3ccccc3)[C@@H]2C1 | 12µM* | 0% | ? | . | 6%
Cc1nc(CSc2nsc(C)c2C#N)cs1 | -9% | 3% | 1% | -33% | -4%
CCOC(=O)C[n+]1c(C)sc2ccc(OC)cc21 | 8.2µM* | 2% | 8.2µM* | 6% | -3%
CCCCCCN1C[C@@H](n2cc(C3CC3)nn2)[C@H](O)C[C@@H]1c1ccccc1 | ? | . | -17% | . | .
CSc1ncccc1C(=O)Nc1ccc2nc(C)sc2c1 | -2% | . | -23% | -59% | -8%
COC(=O)[C@@]12C[C@@H](CC(=O)NCCCCc3ccccc3)C(=O)N(Cc3cccc4ccccc34)C1=CCC(C)(C)C2 | 21µM* | . | ? | . | .
COc1ccc2c(c1)C(=NN)c1cc(OC)ccc1-2 | ? | 2% | 16µM* | -20% | -15%
CCn1c(CN2CCOCC2)nc2cc(NC(=O)c3ccccc3[N+](=O)[O-])ccc21 | -17% | 3% | -21% | -3% | .
COC(=O)c1ccc(NC(=O)CSC2=NC(=O)C(c3ccccc3)C(=O)N2)cc1 (stereo unspecified) | 13% | 8% | -7% | -5% | 3%
CCOC(=O)C1(CCOc2ccccc2)CCN(Cc2ccc(O)c(OCC)c2)CC1 | ? | . | -41% | 20% | -9%
Cc1ccc2nc(N/N=C/c3ccco3)cc(C)c2c1 | 10µM* | 10% | 8.2µM* | -52% | ?
Cc1c(C(=O)N2CCOCC2)[nH]c2c1C(=O)CC(c1ccccc1Cl)C2 (stereo unspecified) | 4.1µM* | 2% | 3.3µM* | ? | ?
COc1ccc(-c2cccc(NS(=O)(=O)c3ccc(C)s3)c2)nn1 | 16µM* | 5% | 15µM* | -2% | .
O=C(CSc1ccc([N+](=O)[O-])cc1)Nc1ccccc1N1CCOCC1 | 21µM* | 3% | ? | . | 12%
CCCCCC(CC(=O)NO)C(=O)NC(C(=O)N1CCCC1CO)C(C)C (stereo unspecified) | 1.8µM* | . | 2.6µM* | . | 3%
N#Cc1cnc2c(-c3ccccc3)c(-c3ccccc3)nn2c1N | 18µM* | 5% | 23µM* | -1% | -2%
Cc1ccc2nc(NS(=O)(=O)c3ccc(Cl)cc3)c(Nc3ccc(C(=O)O)cc3)nc2c1 | -4% | 0%[12.3 µM] | 6% | -43% | .
COC(=O)c1ccccc1NC(=O)CSc1nc2ccsc2c(=O)n1Cc1ccc(C(=O)O)cc1 | -19% | . | -22% | . | .
Clc1ccc(CSc2nc(NCCc3ccccc3)c3ccccc3n2)cc1 | 6.5µM* | 4% | 9.2µM* | -6% | .
Cc1cc(NC(=O)CCN2C(=O)C3C4C=CC(C4)C3C2=O)c2ccccc2n1 (stereo unspecified) | 21µM* | -1% | ? | 7% | -6%
SMILES | TDP1 cell noCPT | TDP1 block | TDP1 cell CPT | miR-21 act | uPA generation
Cc1c(C(=O)OCC(=O)N(C)Cc2ccc(Cl)cc2)oc2ccccc12 | 6% | -6%[56.1 µM] | 1% | . | 2%
COc1ccc(COc2ccsc2C(=O)Nc2ccc(Cl)cc2)cc1 | ? | -3% | ? | 0% | .
CCc1nc2ccc(C(=O)NCCC(C)C)cn2c1N(CCN(C)C)CC1CC1 | -6% | . | -9% | . | .
Cc1ccc(OCC(O)CNCc2ccc(F)cc2)cc1 (stereo unspecified) | ? | . | ? | -18% | -1%
Cc1noc(Cn2c(=O)c3ccccc3n(CC(=O)Nc3ccc(C(C)C)cc3)c2=O)n1 | 16µM* | 8% | ? | 23% | .
CCCOc1cc(NCc2ccccc2)c2ncn(C(C)C)c2c1 | ? | 12% | ? | . | ?
Nc1nc(NCc2ccccc2)nc(NCc2ccccc2)c1[N+](=O)[O-] | -15% | -3% | -4% | -12% | 22%
CC1CCCCC12NC(=O)N(CC(=O)NCC(=O)Nc1ccc(F)c(F)c1F)C2=O (stereo unspecified) | -9% | 2% | 1% | . | 16%
CCOCCCNC(=O)C(c1ccc(Cl)cc1)N(Cc1cccs1)C(=O)CNC(C)=O (stereo unspecified) | -1% | 1% | -9% | -4% | 0%
CCCOc1cc(C)c(Cl)cc1S(=O)(=O)N(CC)CC | ? | -12%[56.1 µM] | 18µM* | -3% | 6%
CCCC(O)(c1ccc(Br)cc1)C(CN1CCOCC1)c1ccc(Cl)cc1 (stereo unspecified) | ? | . | ? | 15% | 5%
CCOc1ccccc1NC(=O)C1CCCN(c2ncnc3onc(-c4ccc(F)cc4)c23)C1 (stereo unspecified) | 23µM* | 4% | 21µM* | -9% | .
Cc1ccccc1CSc1nn2c(=O)c(C)nnc2s1 | 4% | 1% | 0% | 0% | -6%
O=[N+]([O-])c1ccccc1Oc1ccc(S(=O)(=O)N2CCOCC2)cc1 | 21µM* | 3% | ? | . | -24%
COc1cccc(CN2CC(C(=O)NC3CCCCCC3)CCC2=O)c1 (stereo unspecified) | 18% | 0% | -3% | 0% | 0%
O=C(CSc1n[nH]c(=O)[nH]c1=O)NC1CC1 | 1% | 1% | -4% | 0% | 14%
Cc1ccn2c(C(=O)NN=C3CCCCCCC3)c(C)nc2c1 | -3% | 4% | 16% | -3% | 1%
COc1cc2nc(=S)n3[nH]c(COc4ccccc4C)nc3c2cc1OC | 5.8µM* | 8% | 1.2µM* | -3% | 13%
CC1(C(=O)NC2CCCCC2)CCC(=O)N1C1CCN(Cc2ccccc2)CC1 (stereo unspecified) | 17% | . | 6% | . | .
CCOCCc1nnc(NC(=O)C(=O)c2cc(C)n(-c3cccc(C)c3)c2C)s1 | ? | 3% | -4% | -7% | .
CCCOC(=S)Nc1ccccc1 | -25% | -2% | -5% | -16% | -1%
Cc1ccccc1CNC(=O)C(=O)NCC(c1cccs1)S(=O)(=O)c1ccc(Cl)cc1 (stereo unspecified) | 23µM* | 5% | ? | 21% | .
O=C(NCCCCCCCN1CCCCCCC1)C(C1CCCCC1)C1CCCCC1 | 15µM* | . | 13µM* | . | 0%
